Test results from PubChem BioAssay (Tox21).
“And” between values parts separate entries of the source, which are not always exact repeats. Equal values may be shown once. Inconclusive results are not listed. Some compounds were tested as several samples or in several runs, with calls that do not always agree. The source made the active and inactive calls. Unless noted, the call rests on the fitted dose curve; in most records, active means well fitted curve in the direction sought with a large enough effect in the repeat runs; inconclusive means weak or mixed curves; inactive means no such curve, though single readings can be large; an effect the other way counts as inactive or inconclusive.

Key:
[1] = qHTS assay to identify small molecule antagonists of the estrogen related receptor (ERR) signaling pathway from Tox21 library - cell viability counter screen (AID 1224834); conditions: ERR reporter cells viability, CellTiter-Fluor, 17.5 h; series mostly up to 92.4 µM; further: nearly all actives have a fitted effect of over 30% in size; further: potency means the concentration at half of the fitted maximal effect
Procedure, shortened: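 Cytotoxicity of test substances is gauged in the same ERR cells used for the antagonist screen, after 17.5 h of compound treatment at 37 C, by CellTiter-Fluor fluorescence measured after 30 min.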

[2] = target: Luciferin 4-monooxygenase (Photinus pyralis) (UniProt P08659); test: qHTS assay to identify small molecule inhibitors of firefly luciferase (AID 1224835); further: nearly all actives have a fitted effect of over 25% in size; further: potency means the concentration at half of the fitted maximal effect; conditions: purified P. pyralis luciferase, luminescence inhibition; series mostly up to 115 µM
Procedure, shortened: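 Biochemical qHTS: compounds run as interplate titrations against purified firefly enzyme, with D-luciferin and ATP each at its KM concentration. Light output recorded by CCD imaging.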

[3] = qHTS assay to identify small molecule agonists of the constitutive androstane receptor (CAR) signaling pathway - cell viability counter screen (AID 1224836); conditions: HepG2-CYP2B6-hCAR viability, CellTiter-Fluor, 23 h, PK11195 added to every well; series mostly up to 92.4 µM; further: nearly all actives have a fitted effect of over 45% in size
Procedure, shortened: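 23 h treatment, 37 C, 5% CO2. Cell line: HepG2 stably expressing hCAR with a CYP2B6-2.2kb construct. Co-treatment: PK11195, 0.75 uM final. Read-out: CellTiter-Fluor fluorescence intensity.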

[4] = qHTS assay to identify small molecule antagonists of the estrogen related receptor signaling pathway with the pleiotropic PPARgamma coactivator (PGC) from Tox21 10K library - cell viability counter screen (AID 1224840; active means well fitted cell-killing curve with a large enough effect in the repeat runs, not every such curve was filed as active; further: nearly all actives have a fitted effect of over 40% in size); conditions: PGC/ERR reporter cells viability, CellTiter-Fluor, 17.5 h; series mostly up to 92.4 µM
Procedure, shortened: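 Step one, plate 2,000 PGC/ERR cells per well; step two, incubate 6 h at 37 C/5% CO2; step three, pin-transfer compounds; step four, incubate 17.5 h; step five, add CellTiter-Fluor and read fluorescence after 30 min.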

[5] = qHTS assay to identify small molecule antagonists of the estrogen related receptor signaling pathway with the pleiotropic PPARgamma coactivator (PGC) from Tox21 10K library (AID 1224841; call rule not given here; further: actives are mostly falling curves and most rising ones were filed inactive; nearly all actives have a fitted effect of over 50% in size; further: potency means the concentration at half of the fitted maximal effect); conditions: PGC/ERR reporter cell line, ONE-Glo luciferase, 18 h; series mostly up to 92.4 µM
Procedure, shortened: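 Antagonism in this quantitative HTS is taken from loss of luciferase signal in PGC/ERR cells. Cells (2,000/well) are treated with compounds in DMSO after a 6 h settling period and read by One-Glo luminescence after 18 h.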

[6] = qHTS assay to identify small molecule agonists of the estrogen related receptor signaling pathway with the pleiotropic PPARgamma coactivator (PGC) from Tox21 10K library (AID 1224842); conditions: PGC/ERR reporter cell line, luciferase ONE-Glo, 18 h; series mostly up to 92.4 µM; further: nearly all actives have a fitted effect of over 15% in size; further: potency means the concentration at half of the fitted maximal effect
Procedure, shortened: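 PGC/ERR reporter cell line, 2,000 cells per well, incubated 6 h at 37 C before 23 nL compound in DMSO was added. After 18 h at 37 C, One-Glo luminescence read following 30 min at room temperature.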

[7] = qHTS assay to identify small molecule antagonists of the constitutive androstane receptor (CAR) signaling pathway - cell viability counter screen (AID 1224837); conditions: HepG2-CYP2B6-hCAR viability, CellTiter-Fluor, 23 h, co-treated with 50 nM CITCO; series mostly up to 92.4 µM; further: nearly all actives have a fitted effect of over 45% in size
Procedure, shortened: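 Multiplexed cytotoxicity read-out for the CAR antagonist screen: double-stable HepG2-CYP2B6-hCAR cells co-treated with 50 nM CITCO (final) and compound over 15 concentrations, incubated 23 hr, then assessed by CellTiter-Fluor fluorescence.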

[8] = target: Nuclear receptor subfamily 1 group I member 3 (Homo sapiens) (UniProt Q14994); test: qHTS assay to identify small molecule antagonists of the constitutive androstane receptor (CAR) signaling pathway (AID 1224838); conditions: HepG2-CYP2B6-hCAR luciferase, CITCO-stimulated, 24 h; series mostly up to 92.4 µM; further: nearly all actives have a fitted effect of over 40% in size
Procedure, shortened: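 Compounds were titrated across 15 concentrations onto HepG2 cells double-stably expressing hCAR and a CYP2B6-2.2kb reporter, together with 50 nM CITCO (final). After 24 h at 37 C, luciferase activity was measured by luminescence.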

[9] = target: Nuclear receptor subfamily 1 group I member 3 (Homo sapiens) (UniProt Q14994); test: qHTS assay to identify small molecule agonists of the constitutive androstane receptor (CAR) signaling pathway (AID 1224839); conditions: HepG2 hCAR CYP2B6-luciferase, agonist mode, 24 h; series mostly up to 92.4 µM; further: nearly all actives have a fitted effect of over 15% in size; further: potency means the concentration at half of the fitted maximal effect
Procedure, shortened: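 Compounds tested at 15 concentrations on HepG2 cells stably harbouring hCAR and CYP2B6-2.2kb reporter constructs, co-treated with PK11195 (0.75 uM final), 24 h at 37 C; luminescent reporter signal quantified.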

Measured: Potency

Sequence of Luciferin 4-monooxygenase (Photinus pyralis) (P08659 whole entry, looked up): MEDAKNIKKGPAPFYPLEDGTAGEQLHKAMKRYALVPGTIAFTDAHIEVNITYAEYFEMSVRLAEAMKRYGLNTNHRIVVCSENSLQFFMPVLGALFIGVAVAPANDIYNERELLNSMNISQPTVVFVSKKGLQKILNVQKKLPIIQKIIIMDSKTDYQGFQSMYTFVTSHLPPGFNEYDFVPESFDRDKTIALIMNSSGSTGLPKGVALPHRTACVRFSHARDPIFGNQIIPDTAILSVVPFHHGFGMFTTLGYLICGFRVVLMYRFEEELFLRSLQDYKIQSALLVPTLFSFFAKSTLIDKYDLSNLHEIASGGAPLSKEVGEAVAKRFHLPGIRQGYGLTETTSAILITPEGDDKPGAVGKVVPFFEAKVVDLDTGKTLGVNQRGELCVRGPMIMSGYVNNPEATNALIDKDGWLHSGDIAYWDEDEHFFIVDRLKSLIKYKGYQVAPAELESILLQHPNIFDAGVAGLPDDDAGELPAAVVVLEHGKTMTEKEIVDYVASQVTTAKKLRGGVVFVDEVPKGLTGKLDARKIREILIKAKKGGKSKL
Sequence of Nuclear receptor subfamily 1 group I member 3 (Homo sapiens) (Q14994 whole entry, looked up): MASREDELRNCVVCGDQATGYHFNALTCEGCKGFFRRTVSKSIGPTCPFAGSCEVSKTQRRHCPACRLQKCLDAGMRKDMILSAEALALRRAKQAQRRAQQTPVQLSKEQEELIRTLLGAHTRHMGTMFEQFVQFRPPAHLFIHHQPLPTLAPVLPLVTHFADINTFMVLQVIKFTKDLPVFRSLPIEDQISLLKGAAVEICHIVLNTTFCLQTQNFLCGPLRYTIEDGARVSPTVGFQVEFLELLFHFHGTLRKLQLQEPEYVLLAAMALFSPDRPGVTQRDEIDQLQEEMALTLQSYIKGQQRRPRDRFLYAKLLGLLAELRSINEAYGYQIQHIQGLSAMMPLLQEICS

CCN(CC)C(=O)SCc1ccc(Cl)cc1
inactive: [1] | [3] | [4] | [5] | [6]
active: [2] 35.6 µM

CC(C)(c1cc(Cl)c(O)c(Cl)c1)c1cc(Cl)c(O)c(Cl)c1
not listed: [8] | [9]
inactive: all other assays above

Cc1ccc(N)c(N)c1
inactive: [3] | [7] | [8] | [4]
active: [2] 15.9 µM and 2.52 µM | [9] 27.4 µM and 24.3 µM

N#Cc1cc(Br)c(O)c(Br)c1
active: [5] 54.4 µM and 41.7 µM
not listed: [7]
inactive: all other assays above

O=S(=O)(Oc1ccc(Cl)cc1)c1ccc(Cl)cc1
active: [9] 69.5 µM and 48.6 µM
not listed: [4] | [7]
inactive: all other assays above

O=P(O)(O)CCCl
not listed: [5] | [6] | [7]
inactive: all other assays above

Oc1cc(Cl)c(Cl)cc1Cl
inactive: [1] | [2] | [3] | [4]

CCCCOCCOP(=O)(OCCOCCCC)OCCOCCCC
inactive: [1] | [2] | [3] | [8] | [9]

CC(O)CCO (centres undefined)
inactive: [2] | [3] | [7] | [8] | [9]

CCCCN(CCCC)N=O
inactive: [2] | [3]

N#CCCCl
inactive: [2] | [3] | [7] | [8] | [9]

CCCCC(CC)COC(=O)Cl (centres undefined)
not listed: [4] | [7]
inactive: all other assays above

O=c1oc2ccccc2c(O)c1C(CC(O)c1ccc(-c2ccc(Br)cc2)cc1)c1ccccc1 (centres undefined)
inactive: [2] | [3] | [7] | [8] | [9]

Cc1ccc2c(c1N)C(=O)c1ccccc1C2=O
inactive: [8] | [5]
active: [1] 30.3 µM | [2] 3.95 µM and 5.64 µM | [9] 4.28 µM and 7.7 µM | [6] 19.1 µM and 9.69 µM

Nc1c(Cl)cc([N+](=O)[O-])cc1Cl
active: [5] 48.9 µM and 27.3 µM
not listed: [7]
inactive: all other assays above

CC(C)c1ccc(CO)cc1
not listed: [8] | [9]
inactive: all other assays above

CCC(C)(C)c1ccc(O)cc1
active: [2] 40.4 µM and 63.3 µM
not listed: [8] | [9]
inactive: all other assays above

Nc1ccncc1
not listed: [5] | [6] | [7]
inactive: all other assays above

O=Cc1ccco1
not listed: [4] | [8] | [9]
inactive: all other assays above

ClC1C(Cl)C(Cl)C(Cl)C(Cl)C1Cl (centres undefined)
inactive and 68.6 µM (active): [5]
not listed: [8] | [9]
inactive: all other assays above

O=C(NC(=O)c1c(F)cccc1F)Nc1ccc(Cl)cc1
inactive: [1] | [2] | [3] | [8] | [4]
inactive and 1.22 µM (active): [9]

CCOP(=S)(OCC)O/N=C(\C#N)c1ccccc1
not listed: [8] | [9]
inactive: all other assays above

CC(C)Oc1cc(-n2nc(C(C)(C)C)oc2=O)c(Cl)cc1Cl
active: [9] 60.3 µM and 61.1 µM
inactive: [1] | [2] | [3] | [8] | [4]

CCc1cccc(CC)c1N(COC)C(=O)CCl
inactive: [2] | [3] | [7] | [8] | [4]
active: [9] 18.7 µM and 19.3 µM

CCN(N=O)C(N)=O
inactive: [2] | [3] | [7] | [4]

O=[N+]([O-])c1cccc2ccccc12
not listed: [1] | [7]
inactive: all other assays above

C[C@]12CCC(=O)C(O)=C1CC[C@@H]1[C@@H]2CC[C@]2(C)C(=O)CC[C@@H]12
not listed: [1] | [7]
inactive: all other assays above

OCC(O)CO
not listed: [1] | [8] | [9]
inactive: all other assays above
